The structures appear in SMILES notation.
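Also: conidia screened in RPMI 1640 medium under 5% CO2, growth read by spectrophotometer, medium with 0.5% DMSO serving as the untreated reference.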

This experiment relates to Scedosporium aurantiacum CBS 136046. Nature of the experiment: growth inhibition relative to DMSO control (OD600); higher = more antifungal activity, active = 80 or more. The conditions noted are these: 5 µM; 72 h; 37 °C.
As for `CCN1CCN(Cc2nc3ccc([N+](=O)[O-])cc3c(=O)n2-c2ccccc2F)CC1`, the growth inhibition was 2.42% (inactive).

For `C[N+]1(C)CCCC(OC(=O)C(O)(c2ccccc2)c2ccccc2)C1` (stereo not drawn), the growth inhibition is 34.9% (inactive).

For `NC1(C(=O)O)CCP(=O)(O)CC1` (stereo not drawn), the growth inhibition was 11.9% (inactive).

As to `Nc1c(C(=O)NCc2ccco2)c2nc3ccccc3nc2n1CCN1CCCCC1`, the growth inhibition was 36.7% (inactive).

Regarding `C[C@H]1CC[C@]2(NC1)O[C@H]1C[C@H]3[C@@H]4CC[C@H]5C[C@@H](O)CC[C@]5(C)[C@H]4CC[C@]3(C)[C@H]1[C@@H]2C`, the growth inhibition was 8.88% (inactive).

Consider `CN1C(=O)C(c2ccccc2)C(=O)N(c2ccccc2)c2cc(C(F)(F)F)ccc21` (stereo not drawn), for which the growth inhibition is 2.84% (inactive).

In the case of `COc1cc(C(C)(C)CCCC(C)C)cc(OC)c1OC`, the growth inhibition was 13.3% (inactive).

As for `COc1ccccc1CN[C@H]1C2CCN(CC2)[C@H]1C(c1ccccc1)c1ccccc1`, the growth inhibition was 25.9% (inactive).

On to `CC(C)Oc1cccc(NC(=O)c2ccccc2C(F)(F)F)c1`, for which the growth inhibition is 6.87% (inactive).

As to `COC(=O)Nc1nc2ccccc2[nH]1`, the growth inhibition is 1.58% (inactive).

In the case of `CCCCc1ccc(C(=O)O)nc1`, the growth inhibition was 15.8% (inactive).

Turning to `C[C@@]1(O)[C@H](O)[C@@H](CO)O[C@H]1n1ccc2c(N)ncnc21`, the growth inhibition is 3.66% (inactive).

On to `O=C(NC12CC3CC(CC(C3)C1)C2)c1cc2ccccc2[nH]1`, for which the growth inhibition is 1.85% (inactive).

(Values after the supplement of paper PMC9897528.)
